Jurkat NFkB inh = lowers PMA/ionomycin-induced NF-kB signal in Jurkat cells | PMA/ionomycin-induced NF-kB luciferase reporter, luminescence | inhibition, % at 4 µM | 0.53% of 330,000 active | AID 435003; in the data active = inhibition above about 50%
Mdm2 MdmX PPI = disrupts the human Mdm2-MdmX interaction; SaOS-2 split-luciferase Mdm2/MdmX complementation, luminescence; inhibition, % at 8 µM; 3% of 330,000 active;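 active = inhibition of at least 50% at 8 µM in the primary screen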
Target sequence (O15151 whole entry, looked up): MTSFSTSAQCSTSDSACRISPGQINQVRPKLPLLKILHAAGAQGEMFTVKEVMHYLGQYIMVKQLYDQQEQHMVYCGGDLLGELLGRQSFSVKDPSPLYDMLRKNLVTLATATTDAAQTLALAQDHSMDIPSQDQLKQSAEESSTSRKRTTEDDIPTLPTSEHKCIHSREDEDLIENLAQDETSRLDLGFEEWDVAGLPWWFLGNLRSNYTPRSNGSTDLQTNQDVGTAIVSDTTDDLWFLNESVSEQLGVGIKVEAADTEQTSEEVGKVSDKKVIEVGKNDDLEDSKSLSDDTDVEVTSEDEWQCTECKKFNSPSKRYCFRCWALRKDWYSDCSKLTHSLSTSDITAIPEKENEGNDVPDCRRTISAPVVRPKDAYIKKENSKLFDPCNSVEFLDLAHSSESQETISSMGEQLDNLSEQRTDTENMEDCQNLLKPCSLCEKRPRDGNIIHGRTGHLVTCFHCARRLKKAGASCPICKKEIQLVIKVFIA
Target sequence (Q00987 whole entry, looked up): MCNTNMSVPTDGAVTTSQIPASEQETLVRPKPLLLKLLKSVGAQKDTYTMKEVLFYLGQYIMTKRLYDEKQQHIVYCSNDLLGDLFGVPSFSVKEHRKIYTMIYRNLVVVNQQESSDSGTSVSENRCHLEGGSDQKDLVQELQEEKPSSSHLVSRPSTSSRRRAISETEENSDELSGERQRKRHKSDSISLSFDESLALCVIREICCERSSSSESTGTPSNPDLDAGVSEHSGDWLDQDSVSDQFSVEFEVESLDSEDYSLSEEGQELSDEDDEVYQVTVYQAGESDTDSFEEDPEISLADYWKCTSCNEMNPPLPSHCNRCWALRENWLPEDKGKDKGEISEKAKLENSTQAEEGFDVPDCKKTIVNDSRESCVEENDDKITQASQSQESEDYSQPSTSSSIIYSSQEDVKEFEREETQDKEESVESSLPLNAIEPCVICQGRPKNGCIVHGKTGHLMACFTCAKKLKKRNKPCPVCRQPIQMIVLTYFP
697 NFkB inh = lowers PMA/ionomycin-induced NF-kB signal in 697 B cells; inhibition, % at 4 µM; 0.33% of 330,000 active; 697 B-cell NF-kB luciferase reporter, 16 h; AID 435022; in the data active = inhibition above about 35%
Gli-Sufu antag = blocks Gli-Sufu signaling in a luciferase reporter; inhibition, % at 5 µM; 0.74% of 340,000 active; Sufu-KO-LIGHT fibroblasts, Gli luciferase reporter luminescence;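 active = inhibition above about 55%, limit read from the data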;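 note: 0% = DMSO-treated cells and 100% = wells with medium but no cells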
CSC inhib = blocks cancer stem cells. AID 2717. cancer stem cell-like cells viability, luminescence. 1.1% of 300,000 active. inhibition, % at 7.5 µM; in the data active = inhibition above about 75%; tested in HMLE shEcad cells
Beta cell apopt = beta cell apoptosis inhibition; INS-1E cytokine-induced death, ATP luminescence, 48 h; percent of positive-control rescue, neutral wells zero; protection from apoptosis, % (no concentration beside the values); AID 435005; 0.8% of 300,000 active;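 active = Every replicate reaches about 75%, or at least half do and their mean reaches it too, limit read from the data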;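 note: 0% = cytokine-treated negative control wells and 100% = positive control rescue; higher means more ATP so stronger rescue from cytokine killing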
Gli antag conf = confirmation of Gli-SUFU pathway antagonists; shares compounds with Gli-Sufu antag; inhibition, % at 5 µM; Sufu-KO-LIGHT cells, Gli luciferase reporter, luminescence; 40% of 2,500 active;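 active = mean inhibition at 5 µM reaching about 45%, limit read from the data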;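 note: plate controls were DMSO-treated cells for no effect and wells lacking cells for full effect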
SufuKO cytotox = counter-screen for Gli-SUFU antagonists: cytotoxicity | shares compounds with Gli-Sufu antag | Sufu-KO-LIGHT cells cytotoxicity, ATP luminescence | cytotoxicity, % at 5 µM | 32% of 2,500 active;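 active = mean cytotoxicity at 5 µM above about 25%, limit read from the data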;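 note: cells exposed to compound overnight for roughly 16 to 18 hours; plate controls were DMSO wells with cells for no effect and medium without cells for full effect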
Wnt3a cs = Wnt3a reporter inhibition counter-screen; 20% of 2,500 active; inhibition, % at 6.25 µM; shares compounds with Gli-Sufu antag; Wnt-LIGHT cells, Wnt3a-driven luciferase reporter, luminescence; AID 651995;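 active = mean inhibition above about 25%, limit read from the data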
* marks the source's active call; other numbers are inactive results; nt = no result shown. This is a sample that favours compounds with a hit; in the whole collection about 4.5% have one here.

SMILES	Jurkat NFkB inh	Mdm2 MdmX PPI	697 NFkB inh	Gli-Sufu antag	CSC inhib	Beta cell apopt	Gli antag conf	SufuKO cytotox	Wnt3a cs
Cc1ccccc1NC(=O)CSc1nc2cc3c(cc2cc1C)CCC3	47	42	-33	54	nt	nt	40	29*	-41
Cn1nccc1C(=O)Nc1ccc2c(c1)OCO2	-30	4	-32	-33	6	3	nt	nt	nt
CN(C)S(=O)(=O)c1ccc2nnn(O)c2c1	-1	36	13	59*	-5	-6	15	2	19
Cc1cc(C)n(CCCNC(=O)c2ccc(C)c(S(=O)(=O)N3CCOCC3)c2)n1	11	-4	19	-11	-6	nt	nt	nt	nt
CCOC(=O)c1c(C)[nH]c(C)c1S(=O)(=O)N(C)CC(=O)NCc1cccc(C)c1	9	7	-5	51	1	4	5	-4	-23
CCC1CCc2c(c3ccccc3[nH]c2=O)O1 (stereo not given)	0	20	1	-12	nt	-17	nt	nt	nt
Cc1ccc(NC(=O)C(=O)NCCCN2CC(C(=O)O)CC2=O)cc1 (stereo not given)	9	-2	23	30	-7	-2	nt	nt	nt
Cc1ccc(-c2nnn(CC(=O)N(CCCO)C(C(=O)NC3CCCC3)c3ccc(F)cc3)n2)o1 (stereo not given)	-17	20	3	13	-12	1	nt	nt	nt
CC1=C(C(=O)OC2CCCCC2)C(c2ccc(O)cc2)NC(=O)N1 (stereo not given)	11	3	10	96*	-10	nt	24	5	-11
Cc1ccc(NC(=O)C/C(N)=N/OC(=O)Nc2ccc(C)c(Cl)c2)cc1	-15	-11	-19	-13	nt	2	nt	nt	nt
O=C1CCCN1c1ccc(S(=O)(=O)NCCOc2ccccc2)cc1	6	2	-18	7	6	2	nt	nt	nt
COc1cccc(CN(C)CC2CCCN(CCc3ccccc3C)C2)c1 (stereo not given)	-7	21	4	61*	4	nt	18	3	-17
Nc1nc(=O)n(C2CC(O)C(CO)O2)cc1F (stereo not given)	nt	nt	nt	66*	nt	nt	47*	17	45*
COc1ccc2ccn(S(=O)(=O)c3ccccc3)c2c1	2	4	-16	-16	1	-7	nt	nt	nt
COc1ccc(CC(=O)NNC(=O)CCC(=O)Nc2cc(C)ccc2C)cc1	-6	11	16	82*	-6	nt	11	15	-1
COc1ccc(C(=O)N/N=C/c2ccc(OC)c(COc3c(F)c(F)cc(F)c3F)c2)cc1	3	22	-4	8	25	-1	nt	nt	nt
Cc1ccc(C(=O)Nc2ccc3ccccc3n2)cc1	-125	-133	-232	-168	12	1	nt	nt	nt
O=C(N/N=C/c1cc(Br)ccc1O)C(=O)Nc1ccccc1OC(F)(F)C(F)F	nt	nt	nt	60*	96*	83*	73*	32*	58*
Cc1nnsc1C(=O)NC1CCCc2c1cnn2-c1ccccc1F (stereo not given)	9	1	-20	51	-20	45	45*	8	29*
CC(C)C[C@H]1CNC(=O)C(=O)N1C[C@H](C)NC(=O)Cc1ccccc1	-10	-27	0	-11	0	-1	nt	nt	nt
COc1cc2c(c(OC)c1OC)-c1ccc(SC)c(=O)cc1C(NC(=O)c1ccccc1)CC2 (stereo not given)	nt	nt	nt	63*	nt	nt	66*	51*	46*
CC(C)NS(=O)(=O)c1ccc2c(c1)oc(=O)n2C	-1	-18	-3	57*	-3	1	10	2	-10
O=C(Nc1nnc(SCc2ccccn2)s1)C1CC(=O)N(c2ccc(F)cc2)C1 (stereo not given)	13	4	0	1	-7	-5	nt	nt	nt
Cc1ccc(-c2cn(-c3ccc(OC(F)F)cc3)c3[n+]2CCCCC3)cc1	18	21	-43	83*	-2	100*	86*	41*	17
CC(=O)OC(COC1C[C@@H]2CC[C@@]1(C)C2(C)C)C[N+]1(C)CCCCC1 (stereo not given in full)	5	14	-6	0	12	6	nt	nt	nt
SMILES	Jurkat NFkB inh	Mdm2 MdmX PPI	697 NFkB inh	Gli-Sufu antag	CSC inhib	Beta cell apopt	Gli antag conf	SufuKO cytotox	Wnt3a cs
CC(=O)c1c(C)[nH]c(C(=O)OCC(=O)Nc2cccc(S(=O)(=O)N3CCCC3)c2)c1C	46	7	-17	58*	1	30	53*	14	-20
COc1ccc(S(=O)(=O)N2CCC(C)CC2)cc1OC	0	30	0	7	-15	nt	nt	nt	nt
CC(=O)Nc1ccccc1C(=O)C(=O)Nc1ccc(C)c(C)c1	-54	-76	-15	-71	-5	-5	nt	nt	nt
CCc1ccc2c(c1)CCCN2C(=O)c1ccccc1C(=O)O	2	3	-2	51	nt	14	27	1	-60
O=C(NC(=S)Nc1ccccc1Cl)c1cnn2c(C(F)(F)F)cc(C(F)(F)F)nc12	17	11	-28	56*	0	4	27	11	-15
COc1ccc(N2CCN(C(=O)C3CCCN3S(=O)(=O)c3cccc4nsnc34)CC2)cc1 (stereo not given)	10	0	7	0	-2	-2	nt	nt	nt
CCN(CC(=O)Nc1ccc(OC)cc1)C(=O)c1ccc(OCc2c(C)noc2C)cc1	nt	nt	nt	-3	nt	nt	nt	nt	nt
CC1=CC(=O)C=C(C)C1=NOS(=O)(=O)c1ccccc1	nt	nt	nt	4	nt	nt	nt	nt	nt
OCCO	8	-4	14	-3	nt	nt	nt	nt	nt
Nc1cc(=O)[nH]c(SCC(=O)Nc2cccc(S(=O)(=O)N3CCCCC3)c2)n1	10	21	2	-1	-1	-4	nt	nt	nt
Cc1ccc(C(=O)NCCCCNC(=O)c2ccc(C)o2)o1	-6	4	12	-2	1	1	nt	nt	nt
CC(=O)N/C(=C\c1ccccc1)C(=O)OCC(=O)Nc1ccc(C)c(S(=O)(=O)N(C)C)c1	-3	28	15	3	-12	-9	nt	nt	nt
Cc1nnc(N/N=C/c2cc([N+](=O)[O-])c(N3CCC(C)CC3)cc2N2CCC(C)CC2)n1N	6	16	2	85*	19	115*	87*	36*	-22
CCC(C)CCN1C(N(C)C)=NC[C@@H]1CC(C)C (stereo not given in full)	-6	21	-15	71*	-1	3	56*	16	18
C[C@H](CO)N1C[C@H](C)[C@@H](CN(C)S(C)(=O)=O)Oc2ccc(NC(=O)Nc3ccc(C(F)(F)F)cc3)cc2C1=O	8	-13	14	0	nt	-8	nt	nt	nt
CCN1/C(=C/C=C/C=C/C=C/c2sc3ccccc3[n+]2CC)Sc2ccccc21	7	23	4	83*	11	23	91*	32*	45*
COc1cc(C(=O)NC2CCN(C)CC2)ccc1Nc1ncc2c(n1)N(CCc1ccccc1)CCC(=O)N2C	nt	nt	nt	75*	nt	nt	67*	3	-13
CC(=O)N1CCN(S(=O)(=O)c2cccc(C(=O)NCc3ccc(F)cc3)c2)CC1	-16	14	-3	3	0	-2	nt	nt	nt

Compound activity as filed in PubChem BioAssay.
